In PubChem BioAssay AID1508600 (Functional Genomics Laboratory (NCATS/FGL), 2020):
Out of some 53,000 sequences screened, about 3,700 (7%) were called active. This excerpt belongs to a sample that is enriched for actives. A number with no mark means an inactive call.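 The calls were made as follows: active = gene knockdowns whose robust z-score for IL-1 alpha signal is at least 2 or at most -2, so actives lie on both sides; inactive = the rest.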

Assay: Components of the Cytosolic LPS Sensing Pathway: Gene Identification via Genome-wide siRNA Screen;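 also: robust z of the log signal after scaling to non-targeting control siRNA wells of the plate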
Details: RAW264.7 macrophages, IL-1a HTRF, actives lie on both sides, screened at 100 nM (by protocol), cells primed 5 h with Pam3CSK4 first
Outline: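 Three distinct siRNAs per gene were tested singly at 100 nM in RAW264.7 macrophages. Following Pam3CSK4 priming and 24 hour LipidA transfection, IL-1a secretion was read by HTRF.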
In the case of GGGACCAAAGGAAACUUCATT against Eif2s3y, the z-score is reported as -0.14. With GGACUUUGAGAAAGCAUUCTT against Pck1 the z-score was -2.03 (active). CCGUGUGACAUUUGAGUAUTT against Crhbp showed a z-score of 1.42. For GGAAUACACUCAAUAUUGATT against Nupl1, the z-score was -2.59 (active). GGAUGACUACAAAUGCAAATT against E230015B07Rik showed a z-score of -0.155. For GGAUCUUAUUAUUUGAUCCTT against Mettl15, the z-score was -0.671. GGGUGAAGGUGAAUAUUUATT against Esm1 gave a z-score of -1.12. With CCAUAUGUGCUCACCUUUATT against Marveld2 the z-score was -0.641. GGAUAAUUGAUCAUAGAGGTT against Ufm1 gave a z-score of -0.495. GGAAGAGAAUAGAUCCUAUTT against Zbtb8a gave a z-score of -0.388. GCUAUAGACAAGGAGAGUATT against Galnt6 showed a z-score of 0.62. In the case of GGGCUGACUUCCUAUGACCTT against Adra2c, the z-score is reported as 2.14 (active). Work on GGUUUUGAAAAAGCAUCAATT against Myoz2 yielded a z-score of -0.365. In the case of GGCAGUCUACUUUACACGGTT against Prdm1, the z-score is reported as 0.294. With CGCUCUGUUAAUGCAGGAUTT against Papss1 the z-score was 3.22 (active). Work on GGUUCAAAGGUGAUGGUGUTT against Dab2 yielded a z-score of 0.273. With GGUCAUCCUUGCCAAUCUCTT against Olfr686 the z-score was -2.11 (active). GGGAUCCCUUCUGGAAAAGTT against Dmrtc2 gave a z-score of 0.581. For CGAAUGCUUAUUUAGGUUGTT against Kpna4, the z-score was -0.387. GGUGUCUACUCUGAGUUGCTT against Pan2 gave a z-score of 1.94. Work on GCAUGGCUAUUUAACAUUCTT against Rpl7l1 yielded a z-score of 0.171. GGAAAGGAGUCUGCCAGCUTT against Tef gave a z-score of -1.29. For GGCUUCUUCACUGAAAUUCTT against 1700074P13Rik, the z-score was -1.1. Work on CCUGGUGCUUCGUAAUUACTT against Cyp11a1 yielded a z-score of -1.03. For “GGUCCUACAUCUCCUUCGATT against Cars”, the z-score was -0.194. With GGGACCUACAUUACAAUUUTT against Suz12 the z-score was 1.06. In the case of GGAGCUCAAGAGCUGGGUUTT against Tor2a, the z-score is reported as -1.1. GGGAUAGCUGUCACCUUCUTT against Rad9a showed a z-score of -0.742. For GGUGUUUUAAGAUUGAAUGTT against Ccn1, the z-score was 0.782. GGAGCUCUACAUCAUAGACTT against Lhx1 gave a z-score of 0.579. With CGUGUUUAGGAAAAAUUGUTT against 2510039O18Rik the z-score was -0.398. Sequence GGGUCAGCCAAAGGAAAAUTT against Nlrc3 has a z-score of -0.193. CCUUCUGGAGUACAUAUCCTT against Trip6 gave a z-score of 0.16. For GGCCACCAAGAAAUUCAAATT against Cd22, the z-score was 4.16 (active). For GGCCAAUAAUGUGUUUCGUTT against Cmpk2, the z-score was -0.632. Sequence CCUCGUUAUCCUCAUGGGATT against Alppl2 has a z-score of 0.649. With GGAAGAGGUUAGCAAGCAUTT against Iws1 the z-score was 2.27 (active). GCGCAGGUUGGAUGAAUGUTT against Psme3 gave a z-score of -0.433. GGAAAUGCCAUUUGAUUUGTT against Rfpl4 gave a z-score of 0.599. In the case of GGUCAUCAGCUUGUAACCATT against Mmadhc, the z-score is reported as -1.37. With GGUUAAUAAUGCGACAGCATT against Rbfox1 the z-score was 0.00257. With GGUGAUGGAGAAGAGAAGATT against Fam107b the z-score was 2.88 (active). For GGUUAUUACGUAGUUGGUATT against Cd46, the z-score was 0.683. GGAUGAAGGAAUCCAUGCATT against Pcdhga6 showed a z-score of -0.133. Sequence GCCCAGUUUGGUUAUGUAUTT against Yipf7 has a z-score of 0.115. For GGCUGAACAGGCAUGAUCATT against Rpap1, the z-score was -3 (active). In the case of CGAAGUGGUCAAGUUCUCUTT against Fbxo17, the z-score is reported as -2.09 (active). With CCCUACUCCUCAGAACUUATT against Tbc1d10a the z-score was -0.499. Sequence CCUCAACUCCCUGUCACACTT against Rnaseh2a has a z-score of 0.944. CGGUGAUCAAAGAUAAGAATT against Zkscan5 gave a z-score of -0.936. CCGUAGACUCGGUGAAGCUTT against Plpbp gave a z-score of -0.143. Sequence CCAAGGGUUGCUUCGAGCATT against Upk1a has a z-score of -0.489. GCCUCUACUUUACCAAGUUTT against Olfr883 gave a z-score of 0.523. Sequence GGGACAACCCAUCAACAAUTT against Catsper1 has a z-score of -0.614. For GGUGAGAUAGGUCUAGUUGTT against Col10a1, the z-score was -0.273. In the case of GCGUGAACACCUGAGGAUUTT against Rchy1, the z-score is reported as -0.323. GGUCAAAUCACUGAGUUUUTT against 9530080O11Rik gave a z-score of 1.74. Sequence GGAGCAGAUACAGAAGAUCTT against Pfdn2 has a z-score of -1.21. GGCAGAAGAACUUUUCCAGTT against Capsl showed a z-score of 0.874. For GGCAUUCAAAAGGUAAAAUTT against Grid2, the z-score was -0.515. GGUAGAAAAGCUUCUGAAATT against Ap1g1 gave a z-score of 0.349. With GCUGAGACAUGUGGAGUAUTT against 4931429L15Rik the z-score was 0.426. With GAAAAAUAAUGGAGUUUGGTT against Gtf2h5 the z-score was 0.513. GCUGAGAGACUUGUGAAAUTT against Ndufb11 showed a z-score of 1.06. With GGCAAAGGCUAUCGCUCACTT against Smpd2 the z-score was -1.46. In the case of GGUCUCUAGUGGAAAAGCATT against A430093F15Rik, the z-score is reported as -3.05 (active). Work on CCAAUAAAAUUGGUGUUCCTT against H13 yielded a z-score of 0.18. GGGAUACUCCAGACAAGGUTT against Usp17ld showed a z-score of 0.142. For GCUUGGUAAAAUGAAAGUCTT against Klhl12, the z-score was 0.22. GGGCAGGAACAAAAGAAGCTT against Dsc1 showed a z-score of 0.165. CGAAAAUACGUCAAAGCUCTT against Abca8b showed a z-score of -0.656. For “CCUACAGAGUACCCUGUCUTT against Gas2l2”, the z-score was -2.56 (active). In the case of GGAUACAGAGUAUUUCAAGTT against Rtkn, the z-score is reported as -1.01. Sequence GGAUUUCUGUGGAGAUGGGTT against Cchcr1 has a z-score of 0.444. Work on GCUAGUUUAAGAGACUUUGTT against Nfatc2ip yielded a z-score of 0.234. For GCUAUUGACAUAAUGAGGCTT against Nfe2l3, the z-score was -1.41. With CGGACAUAGUCCAUCAUUCTT against Aig1 the z-score was 1.47. GCUAAUCCCAUCUCGUCCUTT against 3110009E18Rik gave a z-score of 1.15. GGCUUGAGACUUAAAACGGTT against Lztfl1 showed a z-score of 0.583. GGUUUGUUUUACAAAAUGCTT against Zdhhc5 gave a z-score of 0.37. GGUUGUUUCCAGUAUUCUGTT against Apc2 showed a z-score of 1.18. With GGAAAGCACCCAAGAAAUGTT against Gspt1 the z-score was -0.915. With GCCAUCGAUGUACUGAGCUTT against Psme2 the z-score was 0.525. With CCAGCCGUAUUACAACUACTT against Bpnt1 the z-score was 2.12 (active). Work on GGCGACAAAAAGGCUAAGCTT against Khnyn yielded a z-score of 0.437. With GGGCUGAUCUUUUUAACUGTT against Tpm3 the z-score was -0.581. With GCCGAGAUGAGCUCCUAAUTT against Krt27 the z-score was 1.29. Sequence GGAUCGUGAGCUUCUAUUATT against Gask1a has a z-score of 0.434. In the case of GGAAAGAUGUCAAAGAAAUTT against Gnat2, the z-score is reported as -1.14. With GGAGACAUGGCAUCCAAAUTT against Cnr1 the z-score was 3.14 (active). For GGACCGAUUAAGGAAGGAATT against Ppp1r1a, the z-score was 2.49 (active). With GGGUCUUCUUCCUGAGUGUTT against Ak8 the z-score was -1.67. For GGACCAUGGAUAUUUAAAGTT against Mafk, the z-score was -0.297. With GGCAAUUGUCUCAUUCUGATT against Olfr631 the z-score was 0.806. With GGUACUUGUACUAAUCGCUTT against Lpcat2 the z-score was 0.683. GGUACGAAGAAGACAAAAATT against Tnfsf9 gave a z-score of -0.0411. In the case of GGUGCCCAUGCUUGUAGGATT against Cstdc1, the z-score is reported as 2.03 (active). CCCAUUAGAUGCUGAAUAUTT against Stmn1 showed a z-score of 0.139. In the case of CGGGAAACUUAGGUAUGAUTT against Olfr1009, the z-score is reported as -3.05 (active). Work on GGAGUCUUGCUCUAUAUAATT against Arpc5 yielded a z-score of 1.26. For GGUGAAUCAGACAUACUAUTT against Snupn, the z-score was 3.31 (active). For “GGUUUUGAAAUUCCAGAAUTT against Nol9”, the z-score was -0.22. With GGUCUACGACCGAUGUUCUTT against 9530003J23Rik the z-score was 0.729. GGUGAAAGGAGCAAAUGAUTT against Fyco1 gave a z-score of -0.332. For GCCAUAUCAACUCAGAUCATT against Ssh2, the z-score was 5.04 (active). For GCCCUAUAUAUCAUUCUAGTT against Rhoa, the z-score was 1.12. GCUCGAUUCAGAAAUCUACTT against Sgce showed a z-score of -0.735.
